Calls of active or inactive are those of the source. The calls were made as follows: active = hit-call score of the fitted dose curve at least 0.9, where 1 is the maximum; inactive = score below 0.9.

Read-out in experiment [1]: Vascular endothelial growth factor receptor 2 (Homo sapiens) (UniProt P35968)
In words: BSK_4H_VEGFRII: BioMAP Diversity Plus: 4H Assay for Vascular endothelial growth factor receptor 2 (VEGFR2) Biomarker Activity (AID 2283031).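 As to AC50: cell-surface VEGFR2 protein level quantified by ELISA.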 As to conditions: primary human endothelial cells (HUVEC); actives raise or lower the signal. A digest of the protocol:
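In this multiplexed HUVEC system, biomarker ELISA was performed after 24 h chemical exposure. Parallel SRB staining (TCA fixation, 560 nm) tracked cytotoxicity; DMSO served as baseline.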

Read-out in experiment [2]: Human Leukocyte Antigen - DR isotype (HLADR), HLA-DRA (gene 3122)
In words: BSK_BE3C_HLADR: BioMAP Diversity Plus: BE3C Assay for Human Leukocyte Antigen - DR isotype (HLADR) Biomarker Activity (AID 2283032). As to conditions: primary human bronchial epithelial cells; actives raise or lower the signal. The procedure, abridged:
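ELISA read-out of HLA-DR on human lung bronchial epithelial primary cells, measured 24 h post-dosing. Both increases and decreases were scored relative to DMSO vehicle.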

Read-out in experiment [3]: Vascular cell adhesion molecule 1 (VCAM1), VCAM1 (gene 7412)
Description: BSK_4H_VCAM1: BioMAP Diversity Plus: 4H Assay for Vascular cell adhesion molecule 1 (VCAM1) Biomarker Activity (AID 2283033).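 As to outcome: cell-surface VCAM-1 protein measured by ELISA.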 Particulars: primary human endothelial cells (HUVEC); actives raise or lower the signal. A digest of the protocol:
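ELISA read-out of VCAM-1 on human umbilical vein endothelium 24 hours after chemical dosing; gain or loss of signal was fitted relative to DMSO, with sulforhodamine B staining of parallel cultures flagging overt cytotoxicity.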

Read-out in experiment [4]: Interferon-gamma inducible Protein 10 (IP10), CXCL10 (gene 3627)
Description: BSK_BE3C_IP10: BioMAP Diversity Plus: BE3C Assay for Interferon-gamma inducible Protein 10 (IP10) Biomarker Activity (AID 2283034). As to conditions: primary human bronchial epithelial cells; actives raise or lower the signal. A digest of the protocol: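 Chemical is dosed onto human lung bronchial epithelial primary cells, cultures are incubated 24 h, and IP-10 is then quantified by ELISA. Gain or loss of signal is fitted in both directions relative to DMSO.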

Read-out in experiment [5]: Monokine induced gamma interferon (MIG), CXCL9 (gene 4283)
Description: BSK_BE3C_MIG: BioMAP Diversity Plus: BE3C Assay for Monokine induced gamma interferon (MIG) Biomarker Activity (AID 2283035). As to conditions: primary human bronchial epithelial cells; actives raise or lower the signal. A digest of the protocol: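 Primary human bronchial epithelial cells treated for 24 h; MIG levels measured by ELISA, fitted bidirectionally versus DMSO. Parallel SRB total-protein staining assessed cytotoxicity.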

Read-out in experiment [6]: Transforming growth factor beta 1 (TGFb1), TGFB1 (gene 7040)
Description: BSK_BE3C_TGFb1: BioMAP Diversity Plus: BE3C Assay for Transforming growth factor beta 1 (TGFb1) Biomarker Activity (AID 2283036;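 as to outcome: TGF-b1 protein level measured by ELISA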). As to conditions: primary human bronchial epithelial cells; actives raise or lower the signal. A digest of the protocol:
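Primary human lung bronchial epithelial cells; compound exposure 24 h; TGF-b1 by ELISA; bidirectional fit, DMSO baseline. Parallel SRB total-protein staining for cytotoxicity.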

Read-out in experiment [7]: Plasminogen activator inhibitor-1 (PAI1), SERPINE1 (gene 5054)
Description: BSK_BE3C_PAI1: BioMAP Diversity Plus: BE3C Assay for Plasminogen activator inhibitor-1 (PAI1) Biomarker Activity (AID 2283037). As to conditions: primary human bronchial epithelial cells; actives raise or lower the signal. The procedure, abridged:
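Primary human lung bronchial epithelial cells; chemical dosing; 24 h; PAI-1 measured by ELISA; bidirectional fit referenced to DMSO as negative control.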

Read-out in experiment [8]: urokinase plasminogen activator (uPA), PLAU (gene 5328)
Description: BSK_BE3C_uPA: BioMAP Diversity Plus: BE3C Assay for urokinase plasminogen activator (uPA) Biomarker Activity (AID 2283038).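 As to outcome: uPA protein level quantified by ELISA in cell cultures; uPA read one day after compound addition.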 Particulars: primary human bronchial epithelial cells; actives raise or lower the signal. The procedure, abridged: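 Using confluent primary human lung bronchial epithelial cultures, we dosed chemicals, waited 24 h, then ran a uPA ELISA, fitting bidirectionally against DMSO.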

Read-out in experiment [9]: Urokinase-type plasminogen activator receptor (uPAR), PLAUR (gene 5329)
In words: BSK_BE3C_uPAR: BioMAP Diversity Plus: BE3C Assay for Urokinase-type plasminogen activator receptor (uPAR) Biomarker Activity (AID 2283039).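 As to outcome: cells exposed to compound for one day before measurement.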 As to conditions: primary human bronchial epithelial cells; actives raise or lower the signal. The procedure, abridged:
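Human bronchial epithelial primary cells; chemical exposure 24 h; uPAR by ELISA; bidirectional fit vs DMSO control.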

Read-out in experiment [10]: Interleukin-6 (IL6), IL6 (gene 3569)
Description: BSK_CASM3C_IL6: BioMAP Diversity Plus: CASM3C Assay for Interleukin-6 (IL6) Biomarker Activity for (AID 2283040). As to conditions: primary human coronary artery smooth muscle cells; actives raise or lower the signal.

Read-out in experiment [11]: Tissue plasminogen activator (tPA), PLAT (gene 5327)
In words: BSK_BE3C_tPA: BioMAP Diversity Plus: BE3C Assay for Tissue plasminogen activator (tPA) Biomarker Activity (AID 2283041).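 As to outcome: tPA level quantified by ELISA one day after compound addition.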 Particulars: primary human bronchial epithelial cells; actives raise or lower the signal. The procedure, abridged:
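Primary human lung bronchial epithelial cultures receive test chemical; after 24 h, tPA is quantified by ELISA, and gain or loss of signal is fitted bidirectionally relative to DMSO baseline.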

Read-out in experiment [12]: Interleukin-8 (IL8), CXCL8 (gene 3576)
In words: BSK_CASM3C_IL8: BioMAP Diversity Plus: CASM3C Assay for Interleukin-8 (IL8) Biomarker Activity (AID 2283042).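 Also: IL-8 protein level quantified by ELISA.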 As to conditions: primary human coronary artery smooth muscle cells; actives raise or lower the signal.

Read-out in experiment [13]: Human Leukocyte Antigen - DR isotype (HLADR), HLA-DRA (gene 3122)
In words: BSK_CASM3C_HLADR: BioMAP Diversity Plus: CASM3C Assay for Human Leukocyte Antigen - DR isotype (HLADR) Biomarker Activity (AID 2283043).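 Also: cell-surface HLA-DR protein level quantified by ELISA.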 Particulars: primary human coronary artery smooth muscle cells; actives raise or lower the signal.

Read-out in experiment [14]: Macrophage colony-stimulating factor (MCSF), CSF1 (gene 1435)
In words: BSK_CASM3C_MCSF: BioMAP Diversity Plus: CASM3C Assay for Macrophage colony-stimulating factor (MCSF) Biomarker Activity (AID 2283044).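 Also: M-CSF protein amount quantified by ELISA after 24 h exposure.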 Particulars: primary human coronary artery smooth muscle cells; actives raise or lower the signal.

Read-out in experiment [15]: Low-density lipoprotein receptor (LDLR), LDLR (gene 3949)
In words: BSK_CASM3C_LDLR: BioMAP Diversity Plus: CASM3C Assay for Low-density lipoprotein receptor (LDLR) Biomarker Activity (AID 2283045).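 Also: LDLR protein level on the cell surface quantified by ELISA.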 Particulars: primary human coronary artery smooth muscle cells; actives raise or lower the signal.

Read-out in experiment [16]: Monocyte Chemoattractant Protein-1 (MCP1), CCL2 (gene 6347)
In words: BSK_CASM3C_MCP1: BioMAP Diversity Plus: CASM3C Assay for Monocyte Chemoattractant Protein-1 (MCP1) Biomarker Activity (AID 2283046).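 Also: MCP-1 level quantified by ELISA 24 h after dosing.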 As to conditions: primary human coronary artery smooth muscle cells; actives raise or lower the signal.

A short description of experiment [17]: BSK_CASM3C_Proliferation: Cell Proliferation Assessment in the BioMAP Diversity Plus: CASM3C Assay (AID 2283047).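 Also: sulforhodamine B total protein stain as relative cell number at 560 nm; sub-confluent cells exposed 48 h before staining; fitted both ways against DMSO so gain or loss of cell number.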 Particulars: primary human coronary artery smooth muscle cells.
Read-out in experiment [18]: Monokine induced gamma interferon (MIG), CXCL9 (gene 4283)
In words: BSK_CASM3C_MIG: BioMAP Diversity Plus: CASM3C Assay for Monokine induced gamma interferon (MIG) Biomarker Activity (AID 2283048). As to conditions: primary human coronary artery smooth muscle cells; actives raise or lower the signal.

Read-out in experiment [19]: serum amyloid A (SAA), SAA1 (gene 6288)
In words: BSK_CASM3C_SAA: BioMAP Diversity Plus: CASM3C Assay for serum amyloid A (SAA) Biomarker Activity (AID 2283049).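 Also: SAA protein level quantified by ELISA.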 As to conditions: primary human coronary artery smooth muscle cells; actives raise or lower the signal.

Experiment [20] is described as follows: BSK_CASM3C_SRB: Viability Assessment in the BioMAP Diversity Plus: CASM3C Assay (AID 2283050).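 Also: total protein by SRB staining as cytotoxicity measure in parallel cultures.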 Particulars: primary human coronary artery smooth muscle cells.

With `CCC1(c2ccccc2)C(=O)N=C(O)NC1=O` (stereo not given), the outcome in experiment [1], in [2], in experiment [3], in experiment [4], in experiment [5] and in experiment [6] was inactive. Moreover, the result in experiment [7], in experiment [8], in experiment [9], in experiment [10], in experiment [11] and in experiment [12] was inactive. Besides, the outcome in [13], in [14], in experiment [15], in [16], in experiment [17] and in [18] was inactive. The outcome in experiment [19] and in experiment [20] was inactive.
On to `[N-]=[N+]=[N-]`, for which the outcome in [1], in experiment [2], in experiment [3], in experiment [4], in experiment [5] and in [6] was inactive. In addition, the outcome in [7], in [8], in [9], in experiment [10], in experiment [11] and in [12] was inactive. Moreover, the outcome in experiment [13], in [14], in experiment [15], in experiment [16], in experiment [17] and in experiment [18] was inactive. Besides, the result in experiment [19] and in [20] was inactive.
With `CCOc1ccc(C(C)(C)COCc2cccc(Oc3ccccc3)c2)cc1`, the result in experiment [1], in [2], in experiment [3], in experiment [4], in experiment [5] and in [6] was inactive. For the same compound, the outcome in [7], in experiment [8], in [9], in [10], in experiment [12] and in experiment [13] was inactive. Besides, the result in experiment [14], in [15], in [16], in experiment [17], in [18] and in experiment [19] was inactive. Besides, in experiment [20], the outcome was inactive. Besides, in experiment [11], the AC50 (usually the concentration giving half of the maximal activity seen) was 0.668 µM (active).
On to `CCCCCCCc1ccc(O)cc1`, for which the result in [1], in experiment [10] and in experiment [16] was inactive. Moreover, the AC50 in experiment [2] is 32.1 µM (active); in [3] it was 35.1 µM (active); in experiment [4], 35 µM (active); in [5], 37.6 µM (active); in experiment [6], 37.3 µM (active); in [7], 39.3 µM (active). In addition, the AC50 in experiment [8] is 39.1 µM (active); in experiment [9], 39.3 µM (active); in experiment [11] it was 32.2 µM (active); in experiment [12] it was 23 µM (active); in [13] it was 35.3 µM (active); in experiment [14], 35.5 µM (active). Moreover, the AC50 in experiment [15] is 31.2 µM (active); in experiment [17] it was 37 µM (active); in experiment [18], 35.3 µM (active); in experiment [19], 34.4 µM (active); in experiment [20], 39 µM (active).
For the compound `CCOC(=O)c1ccccc1C(=O)OCC`, the outcome in [1], in [2], in experiment [3], in [4], in experiment [5] and in experiment [6] was inactive. In addition, the outcome in experiment [7], in [8], in [9], in experiment [10], in experiment [11] and in experiment [12] was inactive. Also, the outcome in experiment [13], in experiment [14], in [15], in experiment [16], in experiment [17] and in [18] was inactive. Also, the result in [19] and in [20] was inactive.
For `CCOP(=S)(OCC)SCSCC`, the result in experiment [1], in [2], in [3], in experiment [4], in experiment [5] and in experiment [6] was inactive. For the same compound, the result in [7], in [8], in experiment [9], in experiment [10], in experiment [11] and in experiment [12] was inactive. Also, the result in experiment [13], in experiment [14], in [15], in experiment [16], in experiment [17] and in experiment [18] was inactive. In addition, the outcome in experiment [19] and in experiment [20] was inactive.
`CCCCN(CCCC)SN(C)C(=O)Oc1cccc2c1OC(C)(C)C2`: the AC50 is 31 µM (active) in [1]; 30.4 µM (active) in experiment [3]; 29.1 µM (active) in experiment [13]; 11.4 µM (active) in experiment [14]; 36.6 µM (active) in [15]; 27.1 µM (active) in experiment [17]. For the same compound, the AC50 is 31.3 µM (active) in experiment [19] and 33.7 µM (active) in [20]. The result in experiment [2], in [4], in [5], in experiment [6], in experiment [7] and in experiment [8] was inactive. For the same compound, the outcome in experiment [9], in experiment [10], in [11], in experiment [12], in experiment [16] and in experiment [18] was inactive.

The values are drawn from PubChem BioAssay (EPA / NIEHS).
